# From PubChem BioAssay (NCI)
# Compounds without any hit were thinned out: in the full panel of roughly 83,000, 20% have a hit.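 Percent growth is the endpoint: 0 to 100 indicates growth inhibition (40 means 60% inhibition), 0 means no net growth, and negative values indicate cell death.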 Values without a mark were called inactive. The source made the active and inactive calls. The calls were made as follows: active = growth percent below 10; inactive = the rest.
# Test system: DU-145 prostate
# Assay: NCI-60 one-dose screen, 48 h (100 = growth as untreated, 0 = no growth, -100 = all killed)
# Details: 10 µM unless noted
row,Compound,growth
1,C=CC(=O)Nc1cccc(-c2nc(SC)nc(NCc3ccccc3)c2C#N)c1,60.8%
2,COC(=O)c1ccc2oc(NC(=O)c3ccc(Nc4ccc([N+](=O)[O-])cc4C)c([N+](=O)[O-])c3)nc2c1,108%
3,COc1cc(/C=C/c2cc(/C=C/c3ccc(O)c(OC)c3)n(-c3c(Cl)cccc3Cl)c(=O)n2)ccc1O,28.7%
4,CSc1nc(Nc2cccc(NC(=O)CCl)c2)c(C#N)c(-c2cccc([N+](=O)[O-])c2)n1,13.4%
5,CC(C)(C)N1CCC1CN (stereo not drawn),118%
6,Cc1ccc(NC(=O)/C=C/c2ccccc2)c(C(N)=O)c1,-8.15% (active)
7,COc1ccc(-n2nc(C)c3c(Nc4ccc(NC(=O)Nc5cccc(C(F)(F)F)c5)cc4)ncnc32)cc1,18.2%
8,O=C1OCC2=C1C(c1ccncc1)c1cc3c(cc1N2CCO)OCO3 (stereo not drawn),107%
9,C#Cc1cccc(NC(=O)c2ccccc2NC(=O)C=C)c1,95.6% [8.25 µM]
10,CCOc1cc2ncc(C#N)c(Nc3ccc(F)c(Cl)c3)c2cc1NC(=O)CC1CCSS1 (stereo not drawn),-81.5% (active)
11,CN(Cc1cc(Cl)cc(Cl)c1O)Cc1cc(Cl)cc(Cl)c1O,68.9%
12,CC(=O)O[C@H]1[C@@H]2OC(=O)C(CSc3ccccc3)[C@@H]2C[C@H]2O[C@]2(C)CC/C=C(\C)CCC[C@@H]1C (stereo partly drawn),1.69% (active)
13,COc1ccc(/C=N/C2=C(C#N)C(c3ccc(N(C)C)cc3)c3ccc4ccccc4c3O2)cc1 (stereo not drawn),81.5%
14,C[n+]1ccccc1/C=C/c1ccc2cccc(O)c2n1,102%
15,Cc1nn(-c2ccc(F)cc2)c2ncnc(Oc3ccc(NC(=O)Nc4ccc(Cl)c(C(F)(F)F)c4)cc3)c12,106%
16,COc1ccc(C(=O)c2sc3nc(C)cc(C)c3c2N)cc1OC,90.7%
17,C=CC(=O)Nc1cccc(-c2nc(SC)nc(Nc3ccccc3OC)c2C#N)c1,10.8%
18,Nc1nc2ncc(CCNc3ccc(C(=O)O)cc3)nc2c(=O)[nH]1,128%
19,CCCSc1ccc2nc(NC(=O)OC)[nH]c2c1,16.1%

row,Compound,growth
1,CCCc1cc(=O)n2c(C(=O)Nc3ccc(F)cc3)c(C(=O)Nc3ccc(F)cc3)sc2n1,82.1% [30 µM]
2,O=C(/C=C/c1ccccc1)c1ccc(O)c(CN2CCN(c3cc4c(cc3F)c(=O)c(C(=O)O)cn4C3CC3)CC2)c1,31.3%
3,CCOC(=O)c1sc2nc(-c3cccc(OC)c3)nc(N3CCOCC3)c2c1C,101%
4,CCCCCCCCCCCCC[N+](C)(C)Cc1ccccc1,0.808% (active)
5,CCCOc1ccc2nc(NC(=O)OC)[nH]c2c1,0.47% (active)
6,Nc1n[nH]c2ccc([C@@H]3Nc4ccc5cn[nH]c5c4[C@H]4C5CCC(C5)[C@@H]34)cc12 (stereo partly drawn),18.3%
7,O=c1nc2oc3ccc4ccccc4c3cc-2s1,19%
8,COC(=O)c1cccc(NC(=O)c2ccc(-c3cccc(N)c3)o2)c1,110%
9,CCOC(=O)c1c(C)oc2ncnc(N3CCN(C(=S)Nc4ccccc4)CC3)c12,101%
10,CCCCN(CCCC)CCCn1c(-c2ccccc2)ccc1-c1ccccc1,68.3%
11,CN1CCN(CCCOc2cccc3nc(Nc4ccc(Cl)c(F)c4)ccc23)CC1,38.8%
12,COc1cccc(/C=N/NC(=O)c2ccccc2Nc2ccnc(C(F)(F)F)c2)c1O,22.8%
13,COc1cc2nc(N3CCCC3)nc(NCc3ccccc3)c2cc1OC,80.9%
14,COc1cc2c(cc1-c1c(C)noc1C)ncc1nc(-c3ccccn3)n([C@H](C)COC(F)F)c12,64.2%
15,COc1cccc(-c2nc3sccn3c2-c2ccnc(NCCCNS(=O)(=O)c3c(Cl)cccc3Cl)c2)c1,66.1%
16,N#Cc1c(-c2ccc(Cl)cc2)nc(NN=Cc2ccco2)nc1N1CCOCC1,85.4%
17,O=C(Nc1cccc2[nH]c(C(F)(F)F)nc12)c1ccc(-n2cnnn2)cc1,102%
18,CC1CCNC(C)C1 (stereo not drawn),110%
19,CCN(CC)c1ccc(-c2cc(-c3cc(OC)c(OC)c(OC)c3)nc(N3CCOCC3)c2C#N)cc1,38.8%
